PubChem BioAssay
Calls of active or inactive are those of the source.

Tests used:
[1] = small molecules captured by biotinylated probe aFSTL3 – biochemical, small-molecule microarray, fluorescence 635/667, stem cell growth factor project, primary screen (AID 1064); conditions: higher = more signal;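 note: measures binding of the biotinylated anti-FSTL3 antibody to printed compounds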
[2] = binders from COS7 lysate, DM2A8 probe, primary screen, torsin A project, cell lysate, small-molecule microarray, fluorescence 635/667 (AID 1065); conditions: higher = more signal, COS7 lysate expressing mutant human TOR1A
[3] = small molecules captured by biotinylated probe aFGF2 – biochemical, small-molecule microarray, fluorescence 635/667, stem cell growth factor project, primary screen (AID 1067); conditions: higher = more signal;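 note: measures binding of biotinylated aFGF2 protein to printed compounds on slides; z-score merges feature fluorescence and signal-to-noise across triplicate slides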
[4] = small molecules captured by biotinylated probe aFGF10 – biochemical, small-molecule microarray, fluorescence 635/667, stem cell growth factor project, primary screen (AID 1071); conditions: higher = more signal;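 note: score merges 667 nm spot intensity and signal to noise from triplicate slides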
[5] = molecular target: Neurogenic locus notch homolog protein 2 (Homo sapiens) (UniProt Q04721); assay: small molecules binding Notch2 protein – biochemical, small-molecule microarray, 635 nm fluorescence, stem cell growth factors, primary screen (AID 1073); conditions: higher = more signal
Sequence of Neurogenic locus notch homolog protein 2 (Homo sapiens) (Q04721 whole entry, looked up, canonical isoform): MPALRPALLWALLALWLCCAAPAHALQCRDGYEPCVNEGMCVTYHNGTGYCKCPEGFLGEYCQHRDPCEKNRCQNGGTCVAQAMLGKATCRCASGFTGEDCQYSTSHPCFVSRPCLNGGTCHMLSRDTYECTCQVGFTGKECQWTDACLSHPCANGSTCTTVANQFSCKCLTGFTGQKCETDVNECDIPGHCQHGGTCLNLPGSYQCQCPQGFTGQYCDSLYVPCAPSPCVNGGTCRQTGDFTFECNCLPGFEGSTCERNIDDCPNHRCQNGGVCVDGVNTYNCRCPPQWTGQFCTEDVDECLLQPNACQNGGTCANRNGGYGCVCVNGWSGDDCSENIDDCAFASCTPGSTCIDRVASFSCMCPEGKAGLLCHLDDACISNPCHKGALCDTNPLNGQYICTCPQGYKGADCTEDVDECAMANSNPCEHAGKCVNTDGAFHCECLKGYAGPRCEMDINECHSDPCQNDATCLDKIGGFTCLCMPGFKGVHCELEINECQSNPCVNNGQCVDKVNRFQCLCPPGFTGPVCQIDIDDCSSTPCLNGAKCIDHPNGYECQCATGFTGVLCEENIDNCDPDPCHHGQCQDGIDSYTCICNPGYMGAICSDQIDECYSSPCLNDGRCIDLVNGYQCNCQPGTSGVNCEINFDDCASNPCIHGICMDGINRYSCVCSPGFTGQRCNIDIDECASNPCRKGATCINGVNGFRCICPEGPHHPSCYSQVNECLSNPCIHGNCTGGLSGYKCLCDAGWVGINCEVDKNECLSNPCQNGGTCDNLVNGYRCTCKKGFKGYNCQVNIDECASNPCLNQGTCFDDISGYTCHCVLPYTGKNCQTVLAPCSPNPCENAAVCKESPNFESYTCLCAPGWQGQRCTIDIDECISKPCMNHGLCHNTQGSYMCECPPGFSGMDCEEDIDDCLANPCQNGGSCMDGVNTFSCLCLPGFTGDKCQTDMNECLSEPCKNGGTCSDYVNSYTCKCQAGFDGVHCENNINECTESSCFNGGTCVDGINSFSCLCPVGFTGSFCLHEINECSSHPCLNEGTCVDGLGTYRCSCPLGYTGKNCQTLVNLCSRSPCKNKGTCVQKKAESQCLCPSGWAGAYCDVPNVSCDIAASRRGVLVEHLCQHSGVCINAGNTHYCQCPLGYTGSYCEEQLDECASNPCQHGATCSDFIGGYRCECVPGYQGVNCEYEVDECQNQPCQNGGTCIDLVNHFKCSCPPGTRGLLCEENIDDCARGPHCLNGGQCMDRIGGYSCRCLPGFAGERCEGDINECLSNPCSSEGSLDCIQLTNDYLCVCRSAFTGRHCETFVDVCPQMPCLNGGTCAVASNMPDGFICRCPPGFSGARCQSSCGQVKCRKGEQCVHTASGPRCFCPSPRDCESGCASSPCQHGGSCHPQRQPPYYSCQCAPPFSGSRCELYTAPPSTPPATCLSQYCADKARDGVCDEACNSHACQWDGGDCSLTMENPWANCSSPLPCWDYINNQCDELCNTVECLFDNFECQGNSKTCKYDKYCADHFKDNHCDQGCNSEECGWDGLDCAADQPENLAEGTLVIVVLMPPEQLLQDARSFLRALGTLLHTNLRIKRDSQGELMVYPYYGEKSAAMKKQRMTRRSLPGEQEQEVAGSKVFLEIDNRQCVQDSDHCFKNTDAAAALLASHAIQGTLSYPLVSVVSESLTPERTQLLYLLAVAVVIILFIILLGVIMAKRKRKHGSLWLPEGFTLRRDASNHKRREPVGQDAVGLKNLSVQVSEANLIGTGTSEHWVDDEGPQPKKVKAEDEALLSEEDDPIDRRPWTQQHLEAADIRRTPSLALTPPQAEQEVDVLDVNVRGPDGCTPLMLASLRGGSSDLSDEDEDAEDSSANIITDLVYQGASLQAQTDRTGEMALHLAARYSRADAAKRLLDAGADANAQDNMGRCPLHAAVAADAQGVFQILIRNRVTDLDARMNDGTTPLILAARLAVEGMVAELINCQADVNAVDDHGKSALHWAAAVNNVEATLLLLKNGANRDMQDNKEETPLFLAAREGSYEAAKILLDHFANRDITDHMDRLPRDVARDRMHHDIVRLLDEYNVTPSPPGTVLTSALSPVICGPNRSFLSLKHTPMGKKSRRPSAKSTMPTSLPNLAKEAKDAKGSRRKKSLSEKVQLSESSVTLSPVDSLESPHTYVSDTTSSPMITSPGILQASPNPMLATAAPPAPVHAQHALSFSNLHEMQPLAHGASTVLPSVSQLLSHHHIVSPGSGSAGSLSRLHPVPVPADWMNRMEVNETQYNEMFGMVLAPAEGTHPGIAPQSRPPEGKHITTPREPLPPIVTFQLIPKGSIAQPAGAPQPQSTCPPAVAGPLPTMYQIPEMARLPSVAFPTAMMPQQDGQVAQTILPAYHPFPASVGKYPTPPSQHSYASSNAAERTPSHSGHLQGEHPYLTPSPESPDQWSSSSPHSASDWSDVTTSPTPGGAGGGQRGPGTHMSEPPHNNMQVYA

[6] = molecular target: Pro-neuregulin-1, membrane-bound isoform (Homo sapiens) (UniProt Q02297); assay: small molecules binding neuregulin-1 protein – biochemical, small-molecule microarray, fluorescence 635/667, psychiatric disease protein project, primary screen (AID 1075); conditions: NRG1 binding, 635 nm fluorescence, higher = more signal;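 note: score combines 667 nm spot fluorescence with signal to noise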
Sequence of Pro-neuregulin-1, membrane-bound isoform (Homo sapiens) (Q02297 whole entry, looked up, the tested form may be a part, canonical isoform): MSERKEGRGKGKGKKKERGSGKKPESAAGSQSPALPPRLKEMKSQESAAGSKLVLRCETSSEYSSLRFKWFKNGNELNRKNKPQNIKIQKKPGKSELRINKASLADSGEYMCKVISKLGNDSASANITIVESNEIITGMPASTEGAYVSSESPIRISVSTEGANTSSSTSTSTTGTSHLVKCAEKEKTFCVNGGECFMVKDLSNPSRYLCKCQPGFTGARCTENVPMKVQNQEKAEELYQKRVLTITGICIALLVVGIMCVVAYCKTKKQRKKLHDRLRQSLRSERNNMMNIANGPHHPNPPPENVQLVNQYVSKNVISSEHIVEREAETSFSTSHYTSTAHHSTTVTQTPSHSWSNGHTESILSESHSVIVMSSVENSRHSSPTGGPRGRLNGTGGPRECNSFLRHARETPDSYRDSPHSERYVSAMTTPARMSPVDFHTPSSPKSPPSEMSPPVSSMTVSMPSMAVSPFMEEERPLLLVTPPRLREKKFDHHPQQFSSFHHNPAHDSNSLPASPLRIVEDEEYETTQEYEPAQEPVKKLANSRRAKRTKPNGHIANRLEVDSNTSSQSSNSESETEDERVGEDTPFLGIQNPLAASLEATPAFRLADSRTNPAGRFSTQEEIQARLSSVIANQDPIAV

[7] = test system: Neuregulin-1 EGF-like domain; assay: small molecules binding NRG1 EGF domain – biochemical, small-molecule microarray, 635 nm fluorescence, primary screen (AID 1081); conditions: higher = more signal;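 note: binding of the protein to compounds printed on small-molecule microarray slides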
[8] = FRG1 expression reporter modulators in myotubes – cell-based, C2C12 myotubes, firefly/Renilla luciferase, luminescence, FRG1 inhibition for FSHD, primary screen (AID 1084); conditions: FRG1 promoter luciferase, higher = more signal, called active from +8 up or from −8 down
[9] = small molecules captured by biotinylated probe aFST – biochemical, small-molecule microarray, fluorescence 635/667, stem cell growth factor project, primary screen (AID 1086); conditions: higher = more signal;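 note: score merges 667 nm fluorescence with signal-to-noise of each printed compound spot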
[10] = binders of probe aHhip on microarray, primary screen, stem cell growth factor project, biochemical, small-molecule microarray, fluorescence 635/667 (AID 1087); conditions: higher = more signal;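 note: score merges spot fluorescence at 667nm with spot signal to noise ratio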

SMILES | composite z-score [1] | composite z-score [2] | composite z-score [3] | composite z-score [4] | composite z-score [5] | composite z-score [6] | composite z-score [7] | z-score [8] | composite z-score [9] | composite z-score [10]
Cc1ccc(S[C@]2(C(=O)NCC(F)(F)F)CC(=O)N(Cc3cc(C(F)(F)F)cc(C(F)(F)F)c3)[C@@H]2c2ccc(CO)cc2I)cc1 | 0.225 | 1.52 | -0.128 | -0.41 | -1.14 | 0.848 | 0.434 | -0.326 (inactive) | -0.666 | -0.409
COC(=O)C1=CC(CCCO)=CC(c2cccs2)N(C)C=C1C(=O)OC (stereo not given) | 0.0256 | -0.106 | -0.0737 | -0.379 | -0.324 | 1.08 | 1.33 | -0.656 (inactive) | -0.0824 | -0.0994
COc1ccc([Si](C)(C)[C@@H]2[C@@H](CCO)O[C@]3(C(=O)N(Cc4ccccc4)c4ccc(NC(=O)[C@H](C)O)cc43)[C@H]2C)cc1 | -0.441 | 0.383 | -0.0505 | 0.8 | 1.23 | 1.13 | 1.13 | -3.84 (inactive) | 0.559 | 0.162
Cc1ccc(N2C(=O)c3ccccc3[C@@H](C(=O)NCCCN(C)C)[C@@H]2c2ccc(CO)cc2)nc1 | 1.36 | -0.538 | 0.111 | -0.533 | -0.854 | 1.02 | 1.44 | 0.298 (inactive) | 0.282 | -0.757
CCOC(=O)C=Cc1cccc(C)c1O | -0.071 | -0.232 | -0.0348 | -0.0154 | 0.177 | 0.306 | -0.155 | 1.5 (inactive) | -0.488 | -0.236
CC(c1ccccc1)C(O)C1C=CC2C(=O)N(C)C(=O)C2N1Nc1ccccc1 (stereo not given) | 0.799 | -0.146 | 0.362 | 0.796 | 1.63 | 1.43 | 1.25 | 0.796 (inactive) | 0.814 | 0.0578
[N-]=[N+]=Nc1ccccc1[C@@H]1OC(c2ccc(OCCCO)cc2)=N[C@]1(Cc1ccccc1)C(=O)O | -0.0974 | 0.396 | -0.0178 | 0.366 | 0.828 | 1.42 | 1.22 | 0.235 (inactive) | 1.39 | -0.126
COC(=O)[C@@]1(Cc2ccccc2)[C@H]2c3cc(C(=O)N4CCCC4)n(CCc4ccccn4)c3C[C@H]2CN1C(=O)c1ccccc1 | 0.223 | 0.487 | -0.177 | 0.283 | 1.33 | 2.09 | 1.35 | 2.95 (inactive) | 1.18 | 0.503
COc1ccccc1CN1C(=O)c2ccccc2[C@](Cc2ccccc2I)(C(=O)O)[C@@H]1c1ccc(CO)cc1 | -0.689 | 0.387 | 0.0043 | 1.01 | 1.51 | 1.36 | 1.27 | -1.49 (inactive) | -0.262 | 0.305
CCOC(=O)C[C@H]1[C@H](OC(=O)c2ccccc2-c2ccccc2)[C@@H](NC(=O)c2ccc3ccccc3n2)c2cc(OCCCO)ccc2N1C(=O)Cc1ccc(OC)cc1 | 0.139 | 0.394 | -0.0715 | 0.158 | 0.383 | 0.336 | 0.028 | 0.63 (inactive) | 0.311 | -0.142
COc1cc(NN2C(C(O)c3ccco3)C=CC3C(=O)N(C)C(=O)C32)cc(OC)c1OC (stereo not given) | 0.256 | 0.504 | 0.083 | 0.27 | 0.578 | 1.4 | 1.38 | -0.389 (inactive) | 0.775 | 0.837
[N-]=[N+]=Nc1ccccc1[C@@H]1OC(c2ccc(OCCCO)cc2)=N[C@]1(Cc1ccccc1)C(=O)N1CCCCC1 | 0.0153 | 1 | 0.122 | 0.9 | 1.39 | 1.37 | 1.28 | -2.33 (inactive) | 1.46 | 0.249
CC(C)c1ccc(NN2C(C(O)c3ccc(F)cc3)C=CC3C(=O)N(c4ccccc4)C(=O)C32)cc1 (stereo not given) | -0.26 | 0.25 | 0.187 | 1 | 1.55 | 1.28 | 1.04 | -0.38 (inactive) | 1.25 | -0.118
CCOc1cc(C(O)C2C=CC3C(=O)NC(=O)C3N2Nc2ccc(Cl)cc2Cl)ccc1O (stereo not given) | 0.0596 | -0.565 | 0.042 | -0.246 | -0.463 | -0.226 | -0.885 | 0.59 (inactive) | 0.0054 | -0.297
